Assay results from paper PMC4552634, “A New Set of Chemical Starting Points with Plasmodium falciparum Transmission-Blocking Potential for Antimalarial Drug Discovery” (PLoS ONE, 2015).
Where two headings read alike, the source gives them in different places. The whole screen tested about 13,000 compounds, of which about 3,200 (25%) showed an effect of 50% or more. This is one part of the list.

Test system: P. falciparum stage V gametocytes
Parameters: BacTiter-Glo ATP luminescence viability of purified stage V gametocytes in 384-well plates, per cent inhibition versus DMSO
Conditions: 48 h, 5 µM, inhibitor

Row | Compound | % Inhibition | % Inhibition (% Inhibition)
1 | c1ccc2c(c1)CN(Cc1cc3ccccc3[nH]1)CC1(CCN(Cc3c[nH]c4cnccc34)CC1)O2 [TCMDC-133376] | 66.92% | 
2 | CCCc1cc(Cc2cnc(N)nc2N)cc(CC)c1OC [TCMDC-137693] | 21.32% | 
3 | CC(C)(CNC(=O)C1CCN(CCOc2ccc(Cl)cc2)CC1)c1nc(-c2ccc(Cl)c(O)c2)c(-c2ccncc2)[nH]1 [TCMDC-141124] | -30.29% | 
4 | CC1CN(c2cnn(Cc3cccc(NC(=O)Nc4cccc(C(F)(F)F)c4)c3)c(=O)c2Cl)CC(C)N1 (stereo not drawn) [TCMDC-141933] | -18.84% | 
5 | Cc1cc(NCCc2ccc(O)cc2)nc(NCC(c2ccccc2)c2ccccc2)n1 [TCMDC-138305] | 99.17% | 
6 | CCOC(=O)c1c(C)n(-c2ccccc2)c2ccc(OC(=O)COc3ccc(Cl)cc3Cl)cc12 [TCMDC-124380] | -46.8% | 
7 | O=C(/C=C/c1ccc(C(F)(F)F)cc1)NCCCCCN1CCN(C(=O)Nc2ccc(Cl)cc2)CC1 [TCMDC-136095] | -21.7% | 
8 | O=C(Nc1cccc(-c2nn3ncccc3c2-c2ccnc(Nc3cccc(-c4cnco4)c3)n2)c1)c1c(F)cccc1F [TCMDC-135550] | -49.22% | 
9 | O=C(/C=C/c1cccc(F)c1)NC1CCC(CN2CCC(c3c[nH]c4ccccc34)CC2)CC1 (centres unmarked) [TCMDC-139713] |  | 90.71%
10 | O=C(Nc1cccc(-c2cccc(-c3nc4ccc(C(F)(F)F)cc4[nH]3)c2)c1)c1cccnc1Cl [TCMDC-136838] | -52.15% | 
11 | CCCCCCN=C(N)c1ccc(OCCCCCOc2ccc(C(N)=NCCCCCC)cc2)cc1 [TCMDC-137619] | 113.3% | 
12 | CCOc1c(OC)ccc2c1CCN(CCN1CCC(CNC(=O)c3ccc(-c4ccc(C#N)cc4)cc3)CC1)C2 [TCMDC-138848] | -12.76% | 
13 | Cc1nn(CCOC(=O)NC(NCC2COc3ccccc3O2)C(Cl)(Cl)Cl)cc1[N+](=O)[O-] (stereo not drawn) [TCMDC-124139] | 72.15% | 
14 | CO/C(=C\C=C\c1cc2cc(Cl)c(Cl)cc2[nH]1)C(=O)NCCCN1CCN(c2cccc(OC)c2)CC1 [TCMDC-139161] | -21.84% | 
15 | C/C=C1\CN2CC[C@H]1C[C@H]2[C@H](O)c1ccnc2ccc(OC)cc12 [TCMDC-138074] |  | 4.282%
16 | Cc1cccc2[nH]c(-c3cccc(-c4cccc(NC(=O)CCc5cnc[nH]5)c4)c3)nc12 [TCMDC-132158] | -23.69% | 
17 | COc1ccc2ncc(Cl)c(CCN3CC[C@@H](CNCc4cc5c(cn4)OCS5)C3)c2n1 [TCMDC-135904] | -4.396% | 
18 | Nc1nccc2ccc(-c3cccnc3)cc12 [TCMDC-136599] | 30.25% | 
19 | c1cc(CN2CCc3ccccc3CC2)cc(-c2c[nH]c3nc(NC4CCCC4)ncc23)c1 [TCMDC-133774] | -80.37% | 
20 | O=C(/C=C/c1cccc(F)c1)NC1CCC(CN2CCC(c3c[nH]c4ccccc34)CC2)CC1 (centres unmarked) [TCMDC-139698] |  | 74.99%
21 | O=S(=O)(c1c(Cl)cc(Cl)cc1Cl)N1CCCCC(c2ccc(C(F)(F)F)cc2)=N1 [TCMDC-134541] | 71.02% | 
22 | Cc1cc(Cl)ccc1NC(=O)NCCCCCN1CCC(c2c[nH]c3ccccc23)CC1 [TCMDC-139168] | -22.23% | 
23 | C=CCOC1OC(COC(c2ccccc2)(c2ccccc2)c2ccccc2)C(OC(C)=O)C(OC(C)=O)C1NC(C)=O (centres unmarked) [TCMDC-131992] | 13.79% | 

Row | Compound | % Inhibition | % Inhibition (% Inhibition)
24 | Cc1ccc(Oc2ncccc2C(=O)Nc2cccc3cccnc23)c(C)c1 [TCMDC-125499] | -13.13% | 
25 | COc1ccc(C(=O)Cn2nc(-c3ccc(Cl)cc3)ccc2=O)c(OC)c1 [TCMDC-135946] | -6.888% | 
26 | COc1ccc(Nc2nc(NN=Cc3cc(Br)c(O)cc3O)nc(Nc3ccc([N+](=O)[O-])cc3)n2)cc1 [TCMDC-124181] | 28.04% | 
27 | Clc1ccc2c(NCCNc3ccnc4cc(Cl)ccc34)ccnc2c1 [TCMDC-137882] | 57.8% | 
28 | O=S(=O)(c1ccc(OCc2ccc(Cl)cc2)cc1)c1cc2c(cc1OCc1ccccc1)CCN(CC1CC1)CC2 [TCMDC-134410] | 0.8378% | 
29 | N#Cc1ccccc1S(=O)(=O)N1CCCC(CNC(=O)[C@H](CC2CCCCC2)NC(=O)c2cc3ccccc3s2)C1 (stereo partly drawn) [TCMDC-136558] | -3.694% | 
30 | Cc1ccc(/C=C/C(=O)NC2CCC(CN3CCC(c4c[nH]c5ccccc45)CC3)CC2)cc1C (centres unmarked) [TCMDC-139769] |  | 39.49%
31 | CN1CCN(c2ccnc3ccc(NC(=O)Cc4ccc(Br)c5ccccc45)cc23)CC1 [TCMDC-139254] | 0.9853% | 
32 | CCC(C)NC(=O)Nc1ccc(-c2cccc(-c3nc4c(C)cccc4[nH]3)c2)cc1 (stereo not drawn) [TCMDC-133238] | -3.731% | 
33 | CCCC(C)Nc1nc(C)cc(N[C@@H](CC(C)C)C(=O)NC2CCCC2)n1 (some centres unmarked) [TCMDC-134895] | -73.82% | 
34 | N#Cc1cccc(C(O)CN(Cc2ccccc2)Cc2ccccc2)c1 (centres unmarked) [TCMDC-131250] | 62.4% | 
35 | COc1ccc2ncc(F)c(CCN3CCC(NCc4cc(C)c5c(c4)OCCO5)CC3)c2n1 [TCMDC-136209] | 19.66% | 
36 | CCc1c(C(=O)NC2CCC(N3CCC(c4ccccc4C)CC3)CC2)[nH]c2ccc(Br)cc12 (stereo not drawn) [TCMDC-133530] | -72.63% | 
37 | O=C(Nc1cccc(F)c1)NC1CCN(CCCCCNC(=O)C2CC2c2ccc(Cl)c(Cl)c2)CC1 (centres unmarked) [TCMDC-136248] | 79.62% | 
38 | CCn1c(SCc2ccc(F)cc2)nc2sc3c(c2c1=O)CCN(C)C3 [TCMDC-124551] | 44.44% | 
39 | CCOc1ccc2nccc([C@@H](O)[C@@H]3C[C@@H]4CCN3C[C@@H]4CC)c2c1 [TCMDC-123483] |  | -64.91%
40 | COc1cc(NC(=O)CCCCCCCN2CCN(C)CC2)c2ncccc2c1 [TCMDC-138214] | -6.593% | 
41 | CC(=O)Nc1ccc2[nH]cc(C3CCN(CC4CCC(NC(=O)/C=C/c5ccc(Cl)c(Cl)c5)CC4)CC3)c2n1 (stereo not drawn) [TCMDC-140114] | 6.04% | 
42 | CS(=O)(=O)Nc1ccc2[nH]cc(C3CC4CCC(C3)N4CC3CCC(NC(=O)/C=C/c4ccc(Cl)c(Cl)c4)CC3)c2c1 (stereo not drawn) [TCMDC-139807] | 14.27% | 
43 | CC(C)(C)c1nn(-c2ccc(Cl)cc2)c2[nH]c(=O)c(CNCc3cccs3)cc12 [TCMDC-123908] | 55.18% | 
44 | O=C(CN1CCC(NCc2cnc(-c3ccc(Cl)cc3)[nH]2)CC1)N1CCc2ccccc21 [TCMDC-138589] | 28.41% | 
45 | O=C(NCC1CCC(C(=O)O)CC1)c1ccc(/C=C/C(=O)N2CCc3ccccc3C2c2ccc3c(c2)OCO3)cc1 (stereo not drawn) [TCMDC-138267] | -9.047% | 
46 | O=C(NCc1cccc2ccccc12)C(c1cc2ccccc2o1)N1CCN(C(c2ccccc2)c2ccccc2)CC1 (centres unmarked) [TCMDC-141007] | 25.05% | 

Row | Compound | % Inhibition | % Inhibition (% Inhibition)
47 | O=C(c1cc(-c2ccco2)[nH]n1)N1CCN(S(=O)(=O)c2ccc(Br)cc2)CC1 [TCMDC-124699] | -28.22% | 
48 | CN(Cc1cccc(F)c1)C1CCN(c2cc(NC(=O)c3ccc(F)cc3)ccn2)CC1 [TCMDC-135018] | 1.836% | 
49 | COCCn1c(C)nc2ccccc2c1=O [TCMDC-124916] | -2.427% | 
50 | CCCN(C(=O)c1ccccc1C)c1nnc(-c2ccccc2C)s1 [TCMDC-124386] | 7.474% | 
51 | COc1ccc(C2=[N+]([O-])c3ccccc3C2=O)cc1 [TCMDC-123940] | -13.17% | 
52 | O=C(NCC1CCN(Cc2ccc3c(c2)OCCO3)C1)c1cc(-c2cccc(C(F)(F)F)c2)cs1.O=C(O)C(F)(F)F (stereo not drawn) [TCMDC-134458] | 1.256% | 
53 | C[C@H](Cc1ccc(OCCCCCCOc2ccccc2)cc1)NC[C@H](O)c1cccc(Cl)c1 [TCMDC-131552] | 11.17% | 
54 | O=C(/C=C/c1ccc(Cl)c(Cl)c1)NCCCCCN1CCC(c2c[nH]c3c(-c4ccccc4)cccc23)CC1 [TCMDC-139399] | 108% | 
55 | O=C(CCCCCNC(=O)c1ccc(O)c(-c2ccc(Cl)c(Cl)c2)c1)NCc1cccc(C(F)(F)F)c1 [TCMDC-140831] | 18.4% | 
56 | CCCCCCNC(=O)C(N)CCCC(N)C(=O)NCCCCCC (stereo not drawn) [TCMDC-131401] | 16.24% | 
57 | Cc1ccccc1CNc1ccc2nc(N)nc(N)c2c1 [TCMDC-135439] | 74.86% | 
58 | Cc1cccc(Nc2nccc(NCC(O)c3ccc(C(F)(F)F)cc3)n2)c1 (centres unmarked) [TCMDC-136592] | -12.82% | 
59 | Oc1ccc2nc(NCCCc3ccccc3)nc(NCCc3ccccc3)c2c1 [TCMDC-138406] | 91.92% | 
60 | Cc1cc(C)c(NC(=O)N[C@H]2CCN(CCCCCNC(=O)/C=C/c3ccc(Cl)c(Cl)c3)C2)c(C)c1 [TCMDC-139513] | 86.25% | 
61 | COc1c(C2CCN(CCCCNC(=O)c3cccc(-c4ccc(C(F)(F)F)cc4)c3)CC2)ccc2c1CCCC2 [TCMDC-138701] | 48.96% | 
62 | CCNc1cc(C)nc(Nc2ccc(NC(=O)C3CCCC3)cc2)n1 [TCMDC-124980] | -0.5513% | 
63 | CC(C)Nc1nc(NCCc2cnc[nH]2)nc(NCc2ccc(Cl)c(Cl)c2)n1 [TCMDC-139747] | 6.944% | 
64 | O=C(NC1CCN(Cc2ccccc2)C1)c1ccc(Nc2ccc(Br)cc2)nc1 (stereo not drawn) [TCMDC-133798] | -17.8% | 
65 | C=CCOc1cccc2c1CCN(CCN1CCC(NC(=O)c3ccc(-c4ccc(Cl)cc4)cc3)CC1)C2 [TCMDC-135633] | -61.81% | 
66 | CC(C)CCCC(C)(C)NC[C@@H](O)[C@H](Cc1ccccc1)NC(=O)c1cccc(CCC2CC2)c1 [TCMDC-136602] | 71.1% | 
67 | CC(C)N1CCC(NC(=O)N2CCCN(c3ncnc4cc(-c5ccccc5)sc34)CC2)CC1 [TCMDC-134391] | 65.6% | 
68 | Cc1cccc(Nc2nc(NCCCCN)nc3cc[nH]c(=O)c23)c1 [TCMDC-134946] | 47.91% | 
